Source: PubChem BioAssay (NCI)
Compounds without any hit were thinned out: in the full panel of roughly 83,000, 20% have a hit.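 48-hour exposure, single concentration, 96-well plates; percent growth endpoint where 0 means no net growth. Active: below 10.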 Calls of active or inactive are those of the source.

Experiments:
Assay in all cases: NCI-60 one-dose screen, 48 h (100 = growth as untreated, 0 = no growth, -100 = all killed)
Conditions in all cases: 10 µM unless noted
[1] = tested on: K-562 leukemia
[2] = tested on: MALME-3M melanoma
[3] = tested on: MDA-MB-231 breast
[4] = tested on: RXF 393 renal
[5] = tested on: SF-268 CNS
[6] = tested on: SF-295 CNS
[7] = tested on: SF-539 CNS
[8] = tested on: UACC-257 melanoma
[9] = tested on: M14 melanoma
[10] = tested on: HCT-15 colon
[11] = tested on: HT29 colon
[12] = tested on: SNB-75 CNS
[13] = tested on: SNB-19 CNS
[14] = tested on: U251 CNS
[15] = tested on: PC-3 prostate
[16] = tested on: SK-MEL-5 melanoma
[17] = tested on: UACC-62 melanoma
[18] = tested on: LOX IMVI melanoma
[19] = tested on: SK-MEL-28 melanoma
[20] = tested on: SK-MEL-2 melanoma

Measured: growth

Cc1ccccc1NC(=O)/C=C/c1ccc(OCCOc2ccc3c(C)cc(=O)oc3c2)cc1
inactive: [1] 88.8% | [2] 89.7% | [3] 91.8% | [4] 95.3% | [5] 89.2% | [6] 104% | [7] 50.8% | [8] 101% | [9] 98.2% | [10] 74.7% | [11] 96.7% | [12] 84.1% | [13] 86.4% | [14] 85.8% | [15] 95.8% | [16] 92.6% | [17] 91.6% | [18] 88.5% | [19] 90.9% | [20] 103%

Cc1nc(-c2cc3ccccc3oc2=O)ccc1C(=O)/C=C/c1ccccn1
active: [1] 7.22% | [7] 2.25% | [10] -33.3% | [11] 2.1% | [14] 8% | [18] -84.5%
inactive: [2] 88.3% | [3] 12.8% | [4] 32.3% | [5] 78.5% | [6] 71.1% | [8] 101% | [9] 80.2% | [12] 56.3% | [13] 71.6% | [15] 68.2% | [16] 95.9% | [17] 71.1% | [19] 95.1% | [20] 108%

Clc1ccc(Cc2nnc3sc(-c4cccnc4)nn23)cc1
inactive: [1] 87.1% | [2] 108% | [3] 93.6% | [4] 85.9% | [5] 96.4% | [6] 99.9% | [7] 92.5% | [8] 109% | [9] 106% | [10] 99.6% | [11] 102% | [12] 94.4% | [13] 93.3% | [14] 99% | [15] 101% | [16] 96.4% | [17] 91.1% | [18] 96.7% | [19] 109% | [20] 113%

COc1cc(OC)c(C2SCC(=O)N2Nc2ncnc3ccccc23)cc1OC (stereo not given)
inactive: [1] 105% | [2] 96.2% | [3] 98.8% | [4] 124% | [5] 107% | [6] 102% | [7] 95.3% | [8] 108% | [9] 107% | [10] 103% | [11] 113% | [12] 101% | [13] 99.4% | [14] 105% | [15] 107% | [16] 102% | [17] 97.6% | [18] 117% | [19] 104% | [20] 123%

O=C1c2c(c3c4cc(Br)ccc4[nH]c3c3ccc4ccccc4c23)C(=O)N1CCO
inactive: [1] 71.6% | [2] 103% | [3] 75.3% | [4] 107% | [5] 105% | [6] 91.8% | [7] 90.9% | [8] 97.4% | [9] 103% | [10] 72.8% | [11] 89.9% | [12] 128% | [13] 85.6% | [14] 74.3% | [15] 83.3% | [16] 100% | [17] 72.6% | [18] 66.4% | [19] 99.8% | [20] 110%

COc1ccc(-c2csc(N/N=C/c3c(-c4ccc(S(C)(=O)=O)cc4)nc4ccccn34)n2)cc1
inactive: [1] 98.5% | [2] 118% | [3] 107% | [4] 114% | [5] 110% | [6] 106% | [7] 107% | [8] 112% | [9] 106% | [10] 101% | [11] 115% | [12] 110% | [13] 106% | [14] 106% | [15] 105% | [16] 96.5% | [17] 102% | [18] 126% | [19] 107% | [20] 114%

Cc1cccc2sc(/N=C(\N)C(Br)Br)nc12
active: [1] 4.43% | [2] -53.6% | [3] 6.18% | [4] -22.5% | [7] 8.75% | [10] -36.5% | [11] -30.4% | [12] 7.62% | [14] 9.02% | [18] -86% | [20] 5.61%
inactive: [5] 72.4% | [6] 29% | [8] 67.8% | [9] 32.6% | [13] 46.8% | [15] 40.8% | [16] 51.4% | [17] 22% | [19] 38.4%

COc1ccc(NC(=O)c2sc3nc(-c4cnccn4)cc(-c4cccs4)c3c2N)cc1
active: [7] -14.2%
inactive: [1] 54.5% | [2] 86.5% | [3] 79.7% | [4] 31.7% | [5] 81% | [6] 84% | [8] 85.1% | [9] 81.2% | [10] 66.5% | [11] 20.8% | [12] 67.1% | [13] 93.6% | [14] 55.5% | [15] 82.7% | [16] 59.4% | [17] 32.7% | [18] 18.4% | [19] 84.3% | [20] 86.6%

Cn1cc(-c2cc(N)n3nc(-c4cn(C)c5ccc(Cl)cc45)cc3n2)c2cc(Cl)ccc21
active: [11] -16.5% | [14] -4.82%
inactive: [1] 26.5% | [2] 100% | [3] 71.1% | [4] 121% | [5] 78.8% | [6] 95.4% | [7] 94.2% | [8] 108% | [9] 53.4% | [10] 32.8% | [12] 83.2% | [13] 99.4% | [15] 87.3% | [16] 104% | [17] 93.9% | [18] 11.3% | [19] 76.7% | [20] 121%

N[C@@H](Cc1cn(-c2c3ccccc3nc3ccccc23)nn1)C(=O)O
inactive: [1] 88% | [2] 103% | [3] 97.4% | [4] 114% | [5] 101% | [6] 105% | [7] 90.8% | [8] 106% | [9] 107% | [10] 85.4% | [11] 107% | [12] 96.7% | [13] 93.2% | [14] 103% | [15] 99.2% | [16] 101% | [17] 93.5% | [18] 106% | [19] 100% | [20] 130%

COc1cc2nc(-c3ccc(C(F)(F)F)cc3)cc(OCCCNCC3CCCO3)c2cc1OC (stereo not given)
inactive: [1] 10.2% | [3] 18.2% | [5] 59.5% | [7] 45.5% | [10] 13.7% | [13] 75.3% | [14] 55.7% | [15] 45.4% | [20] 91.7%
active: [2] -15.6% | [4] 3.22% | [6] -33.6% | [8] -38.7% | [9] -66.5% | [11] -7.81% | [12] 8.73% | [16] 4.75% | [17] -22.1% | [18] -13.4% | [19] -26.8%

O=C(CSc1nc2sc3c(c2c(=O)n1-c1ccc(Cl)cc1)CCCC3)NNC(=O)Nc1ccc(Cl)c(C(F)(F)F)c1
inactive: [1] 11.7% | [2] 22.5% | [3] 61.2% | [4] 70.5% | [5] 67% | [7] 73.1% | [8] 46.5% | [9] 44% | [10] 24.5% | [12] 42.1% | [13] 50.4% | [16] 34.7% | [17] 37.1% | [19] 53.7%
active: [6] 9.82% | [11] 6.06% | [14] 4.22% | [15] -2.4% | [18] 1.34% | [20] -9.26%

c1ccc2c(NCCCn3ccnc3)c3oc4ccccc4c3nc2c1
active: [1] 5.89% | [2] 1.01% | [3] -10% | [4] -33.3% | [6] 5.7% | [7] 4.46% | [9] 2.76% | [10] -6.93% | [11] -24% | [15] 5.76% | [16] 9.52% | [17] -14.9% | [18] -61.6% | [19] 9.69% | [20] -27.2%
inactive: [5] 10.7% | [8] 16.4% | [12] 17.8% | [13] 11.9% | [14] 17.9%

CS(=O)(=O)Nc1ccc(-c2nn(-c3ccc(S(C)(=O)=O)cc3)cc2/C=C/C(=O)c2ccc(NC(=O)CO[N+](=O)[O-])cc2)cc1
inactive: [1] 102% | [2] 107% | [3] 93.4% | [4] 95% | [5] 108% | [6] 97.2% | [7] 101% | [8] 103% | [9] 111% | [10] 99.6% | [11] 104% | [12] 108% | [13] 100% | [14] 101% | [15] 98.2% | [16] 100% | [17] 100% | [18] 93.2% | [19] 104% | [20] 97.3%

COc1cc2cc(Oc3ccc(NC(=O)c4cccc(C(F)(F)F)c4)cc3)c(C)nc2cc1OCCN1CCCCC1
inactive: [5] 81.5% | [12] 90.8% | [13] 90.2% | [15] 33.1% | [16] 38.7% | [20] 74%
active: [1] -48.2% | [2] -86.1% | [3] -100% | [4] -16% | [6] 7.09% | [7] -68.8% | [8] -87.3% | [9] -86.7% | [10] -88.8% | [11] -50.7% | [14] -63.8% | [17] -65.8% | [18] -93.6% | [19] -88.5%

Clc1ccc2c(NCCCN3CCOCC3)c3oc4ccc(Cl)cc4c3nc2c1
active: [1] 2.23% | [10] 4.4% | [18] -82.8%
inactive: [2] 89.3% | [3] 50.3% | [4] 22.2% | [5] 68.5% | [6] 35% | [7] 41.7% | [8] 102% | [9] 97.5% | [11] 33.5% | [12] 79.6% | [13] 69.6% | [14] 44.1% | [15] 60.8% | [16] 74.2% | [17] 98.7% | [19] 80.4% | [20] 122%
